Six molecules from PubChem BioAssay can be followed below.

Active and inactive are the calls of the source.

The subject of assay [1] is Human papillomavirus type 1a protein E7 (residues 44-93). Kind of assay: small molecules binding HPV E7 44-93 – biochemical, small-molecule microarray, residues 44-93, 635 nm fluorescence, primary screen (AID 1108).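 Also: E7 fragment applied at 1 µg/mL in TBST for 1 h at 4 C; score combines spot fluorescence with its signal to noise ratio.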 The note with it: fluorescence 635 nm, higher = more signal.
The nature of assay [2]: hepatitis C replication reporter changes, two-sided – Huh7 cells, luciferase reporter, HCV replication inhibitor project, primary screen (AID 1109).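 Also: huh7 hepatoma cells harbouring a luciferase neomycin HCV replicon reporter; luciferase luminescence as measure of HCV replicon replication; test concentration not given here.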 To be noted: Huh7 HCV replicon luciferase reporter, 48 h; higher = more signal.
Assay [3] has as its target Left-right determination factor 2 (Homo sapiens) (UniProt O00292). Kind of assay: small molecules binding LEFTY2 protein – biochemical, small-molecule microarray, 635 nm fluorescence scan, primary screen (AID 1110). The note with it: higher = more signal.
Assay [4] has as its target Calmodulin-1 (Homo sapiens) (UniProt P0DP23). Description: small molecules binding calmodulin-1 with EGTA – biochemical, small-molecule microarray, Cy5-labelled CALM1, profiling panel (AID 1111).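 Also: labelled calmodulin applied in Tris saline Tween buffer holding calcium plus EGTA and DTT.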 The note with it: Cy5-CALM1 binding fluorescence, higher = more signal.
For assay [5] the target is unchanged. Kind of assay: small molecules binding Ca-loaded calmodulin-1 – biochemical, small-molecule microarray, Cy5-labelled CALM1, plus calcium, artefact control for SMM control-protein annotation, profiling panel (AID 1112).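 Also: score merges spot fluorescence with signal to noise from triplicate slides.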 To be noted: Cy5-CALM1 binding fluorescence, higher = more signal.
A short description of assay [6]: probe aWnt5a binding to arrayed compounds – biochemical, biotinylated probe, 635/667 nm fluorescence, primary screen (AID 1113).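 Also: score merges 667 nm fluorescence intensity with signal-to-noise per printed feature.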 The note with it: small-molecule microarray, higher = more signal.
Assay [7] in a line: probe aShh binding to arrayed compounds – biochemical, biotinylated probe, 635/667 nm fluorescence, primary screen (AID 1114).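 Also: probe is biotin-labelled aShh protein from a stem cell growth factor screen; measures binding of labelled protein to compounds printed on the slide; score merges feature fluorescence at 667 nm with signal-to-noise.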 To be noted: small-molecule microarray, higher = more signal.
A short description of assay [8]: probe aNog binding to arrayed compounds – biochemical, biotinylated probe, 635/667 nm fluorescence, primary screen (AID 1115).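 Also: probe is biotinylated aNog protein used at 0.15 µg/mL for 1 h at 4 C; z-score combines 667 nm fluorescence of each spot with its signal to noise.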 The note with it: small-molecule microarray, higher = more signal.
Assay [9] deals with Torsin-1A-interacting protein 1 (Homo sapiens) (UniProt Q5JTV8). Description: compound microarray binding of lysate hLAP1 – cell lysate, small-molecule microarray, COS7 lysate, 635/667 nm fluorescence, primary screen (AID 1116). To be noted: 635 nm fluorescence, higher = more signal.
The target of assay [10] is Alpha-bungarotoxin (Bungarus multicinctus) (UniProt P60615). Description: compounds binding labelled alpha-BTX control protein – biochemical, small-molecule microarray, Alexa647 label, 635/667 nm fluorescence, artefact control for SMM control protein annotation, profiling panel (AID 1117). To be noted: alpha-BTX-A647 binding fluorescence, higher = more signal.
The target in assay [11] is Albumin (Bos taurus) (UniProt P02769). Description: compounds binding labelled BSA control protein – biochemical, small-molecule microarray, Alexa647 label, 635/667 nm fluorescence, artefact control for SMM control protein annotation, profiling panel (AID 1118).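 Also: score merges 667 nm emission intensity and signal-to-noise per printed compound spot.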 The note with it: BSA-A647 binding, fluorescence 635 nm, higher = more signal.
Assay [12] in a line: probe aXIP binding to arrayed compounds – biochemical, NeuroSMM set, 635/667 nm fluorescence, primary screen (AID 1119).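 Also: probe is the protein aXip251-270 applied at 1 µg/mL to compound-printed slides; binding of probe to printed compounds measured as 667 nm fluorescence plus signal to noise.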 The note with it: small-molecule microarray, higher = more signal, called active from +8 up or from −8 down.
The nature of assay [13]: probe aNOTCH3 binding on compound microarray – biochemical, small-molecule microarray, 635/667 nm fluorescence, primary screen (AID 1120).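 Also: probe is a biotin-tagged antibody raised against NOTCH3 rather than NOTCH3 protein; score merges spot fluorescence near 667 nm with spot signal to noise.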 To be noted: higher = more signal.
The nature of assay [14]: probe aNOTCH2 binding on compound microarray – biochemical, small-molecule microarray, 635/667 nm fluorescence, primary screen (AID 1121).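 Also: score merges feature fluorescence read at 667 nm with its signal to noise.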 To be noted: higher = more signal.
Assay [15] deals with Carbonic anhydrase 2 (Homo sapiens) (UniProt P00918). Description: compounds binding carbonic anhydrase 2 – biochemical, small-molecule microarray, Alexa647-labelled CAII, profiling panel (AID 1122). The note with it: CAII-A647 binding fluorescence, higher = more signal.
Assay [16] is described as follows: COS7 lysate on small-molecule microarray, probe aHis, 635 nm (AID 1123).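 Also: z-score combines 667nm fluorescence intensity with signal-to-noise per printed compound spot.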 To be noted: COS7 cell lysate, fluorescence, higher = more signal.
Assay [17] is described as follows: probe aLAP1 signal on lysate-treated microarray – cell lysate, small-molecule microarray, COS7 lysate, primary screen (AID 1124).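 Also: lysate comes from COS7 cells expressing LAP1 and is applied at 0.3 µg/mL; score merges spot fluorescence near 667 nm with signal-to-noise over triplicate slides.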 The note with it: probe aLAP1, fluorescence, higher = more signal.
Assay [18] has as its system Sam68 (KHDRBS1). Description: compounds binding KHDRBS1 protein – biochemical, small-molecule microarray, 635 nm fluorescence, primary screen (AID 1125).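 Also: score merges 667 nm channel intensity with signal to noise over triplicate slides.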 The note with it: higher = more signal.
In assay [19] the test system is Chordin-like protein 2 (CHRDL2). Kind of assay: compounds binding chordin-like 2 – biochemical, small-molecule microarray, 635 nm fluorescence, primary screen (AID 1126).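 Also: printed compound slides probed with Chrdl2 protein at 4 µg/mL for 1 h at 4 C; score merges 667 nm emission intensity with signal to noise over three replicate slides.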 The note with it: fluorescence 635 nm, higher = more signal.
The target of assay [20] is Concanavalin-A (Canavalia ensiformis) (UniProt P02866). Description: compounds binding concanavalin A lectin – biochemical, small-molecule microarray, Alexa647 label, 635 nm, artefact control for SMM control protein annotation, primary screen (AID 1127).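 Also: z combines 667 nm emission intensity with signal-to-noise across three replicate slides.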 To be noted: ConA-A647 binding fluorescence, higher = more signal.
Sequence of Concanavalin-A (Canavalia ensiformis) (P02866 whole entry, looked up): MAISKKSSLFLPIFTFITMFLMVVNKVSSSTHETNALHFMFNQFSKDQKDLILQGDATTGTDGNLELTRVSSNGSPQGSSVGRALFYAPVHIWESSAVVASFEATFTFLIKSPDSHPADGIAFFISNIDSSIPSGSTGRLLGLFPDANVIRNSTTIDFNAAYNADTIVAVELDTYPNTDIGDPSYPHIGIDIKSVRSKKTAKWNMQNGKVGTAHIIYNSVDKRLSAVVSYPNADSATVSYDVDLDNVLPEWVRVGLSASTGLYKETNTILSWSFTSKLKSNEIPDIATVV

Sequence of Albumin (Bos taurus) (P02769 whole entry, looked up): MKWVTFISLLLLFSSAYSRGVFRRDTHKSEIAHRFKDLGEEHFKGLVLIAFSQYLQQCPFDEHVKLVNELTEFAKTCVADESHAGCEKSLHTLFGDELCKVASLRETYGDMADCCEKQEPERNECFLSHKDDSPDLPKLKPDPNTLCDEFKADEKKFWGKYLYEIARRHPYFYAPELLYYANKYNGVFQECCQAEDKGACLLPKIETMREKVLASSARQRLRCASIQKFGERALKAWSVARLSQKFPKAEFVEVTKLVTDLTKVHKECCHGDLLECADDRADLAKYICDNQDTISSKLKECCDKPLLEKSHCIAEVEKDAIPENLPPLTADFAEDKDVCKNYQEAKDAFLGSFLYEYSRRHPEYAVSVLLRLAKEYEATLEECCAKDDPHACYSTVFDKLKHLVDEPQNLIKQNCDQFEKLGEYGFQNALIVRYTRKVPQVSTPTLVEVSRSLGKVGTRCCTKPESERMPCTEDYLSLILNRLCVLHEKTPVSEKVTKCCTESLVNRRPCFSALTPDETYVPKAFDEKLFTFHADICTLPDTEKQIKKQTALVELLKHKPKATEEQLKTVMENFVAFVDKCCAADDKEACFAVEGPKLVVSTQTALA
Sequence of Torsin-1A-interacting protein 1 (Homo sapiens) (Q5JTV8 whole entry, looked up): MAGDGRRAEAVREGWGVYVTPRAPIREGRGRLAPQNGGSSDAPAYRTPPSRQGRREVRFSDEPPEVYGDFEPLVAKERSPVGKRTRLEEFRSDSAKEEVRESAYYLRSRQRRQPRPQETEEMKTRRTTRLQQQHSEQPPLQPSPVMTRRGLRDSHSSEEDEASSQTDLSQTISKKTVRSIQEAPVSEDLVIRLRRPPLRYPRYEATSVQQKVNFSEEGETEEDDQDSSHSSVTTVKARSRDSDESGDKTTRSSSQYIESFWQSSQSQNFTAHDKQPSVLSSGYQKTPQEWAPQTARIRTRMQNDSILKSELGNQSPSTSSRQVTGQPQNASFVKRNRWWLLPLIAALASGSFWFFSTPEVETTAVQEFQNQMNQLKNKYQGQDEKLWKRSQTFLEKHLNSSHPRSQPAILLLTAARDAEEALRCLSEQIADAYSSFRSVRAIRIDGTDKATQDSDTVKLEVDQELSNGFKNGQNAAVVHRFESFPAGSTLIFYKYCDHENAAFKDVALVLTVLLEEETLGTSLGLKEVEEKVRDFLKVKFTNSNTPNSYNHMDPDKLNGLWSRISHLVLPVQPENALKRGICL
Sequence of Left-right determination factor 2 (Homo sapiens) (O00292 whole entry, looked up): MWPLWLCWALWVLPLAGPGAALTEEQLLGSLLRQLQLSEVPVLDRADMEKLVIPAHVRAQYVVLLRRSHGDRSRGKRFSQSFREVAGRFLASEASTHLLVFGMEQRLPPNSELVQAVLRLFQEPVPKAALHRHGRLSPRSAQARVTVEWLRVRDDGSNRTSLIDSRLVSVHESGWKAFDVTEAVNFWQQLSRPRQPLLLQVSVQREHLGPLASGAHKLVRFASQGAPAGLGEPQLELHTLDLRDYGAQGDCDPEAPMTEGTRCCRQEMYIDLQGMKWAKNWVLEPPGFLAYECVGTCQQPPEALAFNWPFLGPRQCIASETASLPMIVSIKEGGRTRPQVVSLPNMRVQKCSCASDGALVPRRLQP
Sequence of Alpha-bungarotoxin (Bungarus multicinctus) (P60615 whole entry, looked up): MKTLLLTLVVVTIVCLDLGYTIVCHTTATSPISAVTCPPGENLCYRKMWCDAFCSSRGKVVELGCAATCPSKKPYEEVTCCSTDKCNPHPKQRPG

For `COC(=O)[C@@]1(Cc2ccc(OC)cc2)[C@H]2c3cc(C(=O)N4CCCC4)n(Cc4ccc(OC)c(OC)c4)c3C[C@H]2CN1C(=O)c1ccccc1`, the composite z-score in assay [1] was 1.39; in assay [3], 0.381; in assay [4], 2.16; in assay [5], 0.811; in assay [6], -0.158; in [7], -0.008. Moreover, the composite z-score in assay [8] stood at 0.162; in [9], 0.371; in [10], 0.381; in assay [11], 1.08; in assay [13] it was 1.28; in assay [14], 0.852. The composite z-score came out at 0.592 in [15]; 2.74 in assay [16]; 0.601 in assay [17]; 1.3 in assay [18]; 0.206 in assay [19]; 1.14 in [20]. The molecule further displayed a z-score in assay [2] of -1.72. In addition, the composite Z-score in assay [12] is 0.983 (inactive).

For the molecule `[N-]=[N+]=Nc1ccccc1C[C@]1(C(N)=O)N=C(c2ccc(OCCCO)cc2)O[C@H]1c1ccccc1`, the composite z-score is 1.43 in [1]; -0.932 in assay [3]; 1.59 in assay [4]; 0.0189 in assay [5]; -0.0721 in assay [6]; 0.0723 in assay [7]. Besides, the composite z-score is -0.235 in assay [8]; 2.05 in assay [9]; 1.03 in assay [10]; 0.989 in assay [11]; 0.0556 in assay [13]; -0.106 in assay [14]. The composite z-score is 0.662 in assay [15]; 2.59 in assay [16]; 0.386 in assay [17]; 0.974 in assay [18]; -1.18 in [19]; 0.6 in assay [20]. The same molecule yielded a z-score in assay [2] of -0.947. Also, the composite Z-score in [12] was 0.364 (inactive).

With `C=C/C=C/[C@H]1C(=C)CN([C@@H](Cc2ccccc2)C(=O)OC)[C@@H]1[C@H](O)Cc1ccccc1`, the composite z-score was -0.784 in assay [1]; -1.09 in assay [3]; -0.679 in assay [4]; -1.1 in assay [5]; -0.129 in assay [6]; -0.138 in [7]. The composite z-score in assay [8] was -0.0624; in assay [9], -0.207; in assay [10], -0.217; in assay [11] it was -0.668; in assay [13], -0.235; in assay [14] it was -0.195. In addition, the composite z-score in assay [15] is -0.174; in assay [16], 0.25; in assay [17] it was 0.161; in assay [18], -0.24; in [19], -0.0454; in assay [20] it was -0.243. Besides, in [2], the z-score is -0.331. Moreover, the composite Z-score in assay [12] was -0.624 (inactive).

As for `C#CCN(Cc1ccccc1Br)C(/C=C/c1ccccc1)CO` (stereo not given), the composite z-score in [1] is -0.413; in assay [3], -0.362; in [4], -0.669; in [5], -0.423; in assay [6], -0.16; in assay [7] it was 0.0494. In addition, the composite z-score is -0.443 in assay [8]; 0.104 in [9]; 0.0125 in assay [10]; -0.406 in [11]; -0.212 in assay [13]; -0.18 in assay [14]. For the same molecule, the composite z-score in assay [15] is -0.22; in assay [16], -0.163; in assay [17], -0.146; in assay [18], -0.271; in assay [19] it was 0.188; in assay [20] it was -1.25. Moreover, the z-score in assay [2] is -3.49. Also, the composite Z-score in assay [12] is -0.177 (inactive).

Consider `COc1ccc(COC2OC[C@]3(C)[C@H]4C5=C(CN3C(=O)OC(C)(C)C)[C@H](C)C(CO)C(CO)C5CC[C@@H]24)cc1` (stereo not given in full), for which the composite z-score was 1.27 in [1]; -0.877 in assay [3]; 1.44 in assay [4]; 0.86 in assay [5]; 0.0118 in assay [6]; 0.202 in assay [7]. For the same molecule, the composite z-score in assay [8] was found to be 0.97; in [9], 1.17; in assay [10], 0.608; in assay [11], 0.73; in [13], 0.339; in assay [14], 0.191. Also, the composite z-score in assay [15] was 0.513; in assay [16] it was 0.814; in assay [17], 0.846; in assay [18], 0.567; in assay [19], -0.888; in [20] it was 0.927. Also, the z-score in [2] was -0.355. Also, the composite Z-score in [12] is 0.086 (inactive).

For `[N-]=[N+]=Nc1ccccc1C[C@]1(C(=O)NCC(O)CO)N=C(c2ccc(OCCCO)cc2)O[C@H]1c1ccccc1N=[N+]=[N-]` (stereo not given in full), the composite z-score was 0.577 in assay [1]; -0.588 in assay [3]; 0.771 in assay [4]; 0.839 in [5]; -0.0285 in assay [6]; 0.232 in assay [7]. Besides, the composite z-score was -0.0592 in assay [8]; 0.407 in [9]; 0.15 in [10]; 0.376 in [11]; 0.0151 in [13]; 0.0809 in assay [14]. Also, the composite z-score in assay [15] was 0.391; in assay [16], 1.69; in [17], -0.352; in assay [18] it was 0.431; in assay [19] it was -0.424; in assay [20], -0.899. In assay [2], the z-score was -1.74. The composite Z-score in [12] is 0.045 (inactive).
